Consider 92 molecules from PubChem BioAssay AID493098 (Sanford-Burnham Center for Chemical Genomics, 2011).

Structures are written as SMILES. In all, about 340,000 compounds went through this assay and about 1,700 (0.5%) were called active. The list comes from a sample in which actives are over-represented; it also holds similar structures and randomly drawn compounds. Unmarked numbers belong to inactive results.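 Rule for the calls: active = compounds whose inhibition of the agonist-driven luminescence signal at 20 µM reaches about 50% (limit read from the data); inactive = the rest.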

Chain of C-C chemokine receptor type 6 (Homo sapiens) (P51684 whole entry, looked up): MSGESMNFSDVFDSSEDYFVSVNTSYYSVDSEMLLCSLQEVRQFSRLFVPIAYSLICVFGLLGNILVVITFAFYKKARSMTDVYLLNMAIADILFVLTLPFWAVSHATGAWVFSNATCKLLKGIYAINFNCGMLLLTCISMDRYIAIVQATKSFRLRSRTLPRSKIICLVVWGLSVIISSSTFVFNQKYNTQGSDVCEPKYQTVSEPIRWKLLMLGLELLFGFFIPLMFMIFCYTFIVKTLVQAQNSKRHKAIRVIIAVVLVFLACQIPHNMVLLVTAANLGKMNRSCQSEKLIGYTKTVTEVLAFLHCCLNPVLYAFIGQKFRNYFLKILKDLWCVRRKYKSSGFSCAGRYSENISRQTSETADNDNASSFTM

The assay has as its target C-C chemokine receptor type 6 (Homo sapiens) (UniProt P51684). As to the kind of experiment: blockers of CCL20-driven beta-arrestin recruitment to CCR6 – cell-based, CHO-K1, luminescence, uHTS, primary screen (AID 493098).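 Note: cells stimulated with CCL20 at 14 nM final; plate controls were DMSO with CCL20 for no effect and DMSO without agonist for full effect.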 To be noted: CHO-K1 CCR6 PathHunter beta-arrestin, CCL20-stimulated, at 20 µM, stronger effect = higher value. (In general: Recruitment of arrestin is a read-out of receptor activation apart from second messengers.)
What is called inhibition is the relative decrease from the control value, in per cent. As for `Oc1ccc(N=Nc2nccs2)c(O)c1`, the inhibition is 67% (active).

For the molecule `O=C1Nc2ccc([N+](=O)[O-])cc2C1=Nc1cccc(CO)c1`, the inhibition was 57.4% (active).

As for `COc1ccc(S(=O)(=O)NC(C)C(=O)Nc2cccc([N+](=O)[O-])c2)cc1` (configuration not stated), the inhibition is 7.92%.

Take `OCCNc1nc(Nc2ccc(Cl)c(Cl)c2)nc2ccccc12`: the inhibition is -13.9%.

`CC(=O)c1cccc(NC(=O)N2CCCC2C(=O)NCCC(C)C)c1` (configuration not stated): the inhibition was 8%.

Turning to `O=C(Nc1ccc(Br)cc1F)C1CC(=O)N(C2CCCCC2)C1` (configuration not stated), the inhibition was 1.54%.

Regarding `Cc1c(S(=O)(=O)N2CC(C)CC(C)C2)c(=O)n(C)c(=O)n1C` (configuration not stated), the inhibition was -1.65%.

In the case of `Cc1nc(C)c(-c2nnc(-c3cccc(S(=O)(=O)N(C)C)c3)o2)cc1C(=O)NN`, the inhibition was 8.51%.

As for `COc1ccc(NC(=O)c2oc3ccc(S(=O)(=O)N4CCOCC4)cc3c2C)cc1`, the inhibition was 8.2%.

Consider `CN(C)/C=C(/C(=O)c1ccc(Cl)c(Cl)c1)c1nnnn1-c1ccccc1`, for which the inhibition was 3.92%.

With `O=[N+]([O-])c1ccc(C=NN=Cc2ccc([N+](=O)[O-])cc2)cc1`, the inhibition is 9.6%.

Consider `COCC1CCCN(Cc2cn[nH]c2-c2cc3ccccc3o2)C1` (configuration not stated), for which the inhibition was 7.28%.

Take `CC1CC2=C(CC1/C=N/NC(N)=S)C(C)(C)CCC2` (configuration not stated): the inhibition is 76.2% (active).

For `C#CCOc1ccc(/C=C2/C(=O)NN(c3ccccc3)C2=O)cc1OC`, the inhibition is 12%.

Regarding `CCOC(=O)c1c(C)[nH]c(C)c1S(=O)(=O)NCCCc1ccco1`, the inhibition was 0.21%.

As to `O=[N+]([O-])c1ccc(N2CCOCC2)cc1`, the inhibition is 7.93%.

As to `O=c1ccc2c(-c3ccccc3S(=O)(=O)O)c3ccc(O)c(O)c3oc-2c1O`, the inhibition was 64.6% (active).

On to `CCOC(=O)NC(C(F)(F)F)(C(F)(F)F)P(=O)(c1ccccc1)c1ccccc1`, for which the inhibition was 11.6%.

Regarding `COc1ccc2sc(-c3ccc(N(C)C)cc3)c(C#CCO)c2c1`, the inhibition is -34.2%.

For `Cc1ccc(C)c(NC(=O)c2ccc3nccnc3c2)c1`, the inhibition was -3.74%.

As to `COc1cc(/C=C2/SC(=S)N(Cc3ccccc3)C2=O)cc(OC)c1O`, the inhibition was 52.9% (active).

In the case of `Cc1ccc(S(=O)(=O)NCc2ccc(C(=O)NC3CCC(C)CC3)cc2)cc1` (configuration not stated), the inhibition was 19.3%.

For `O=C(N/N=C/c1cc(Br)c(O)c([N+](=O)[O-])c1)C(O)(c1ccccc1)c1ccccc1`, the inhibition was 33.5%.

As to `Cc1c(NC(=O)CSc2nnnn2-c2ccc(C(=O)O)cc2)c(=O)n(-c2ccccc2)n1C`, the inhibition is 10.9%.

For `CCOc1ccc2[nH]c3nc(SCC(=O)NC4CCCC4)nnc3c2c1`, the inhibition was 15.4%.

In the case of `COc1ccc2nc(Nc3nc(-c4cc5ccccc5oc4=O)cs3)sc2c1`, the inhibition is 54.4% (active).

As for `O=c1[nH]c(CN2CCN(S(=O)(=O)c3ccc4c(c3)OCCO4)CC2)nc2sc3c(c12)CCCC3`, the inhibition was 10.3%.

`O=C(CCl)NNc1cccc(Cl)n1`: the inhibition was 60.7% (active).

On to `COc1ccc(C2C(C(C)=O)=C(O)C(=O)N2c2nccs2)cc1` (configuration not stated), for which the inhibition is 22.9%.

Take `Cc1ccc(C)c(OCCC(=O)OCC(=O)N2CCN(c3ccccc3)CC2)c1`: the inhibition was 20.8%.

For `CCN(CC)C(=O)CSc1nnc(CNc2ccc(F)cc2)n1Cc1ccco1`, the inhibition is 6.14%.

`COc1ccc(C(C#N)(CC(=O)O)c2cnccn2)cc1OC` (configuration not stated): the inhibition is 14.6%.

As for `COC(=O)Cc1ccc(NC(=S)NCc2ccccc2)cc1`, the inhibition is -10.8%.

For the molecule `O=C(CC1OC(=O)c2ccccc21)NC1CCCCC1` (configuration not stated), the inhibition is 19.9%.

Take `CN(CCc1ccccn1)C(=O)c1ccc(OC2CCN(CCc3ccccc3)CC2)cc1`: the inhibition is 13.6%.

For the molecule `O=C(N/N=C/c1cc([N+](=O)[O-])ccc1O)/C(=C\c1cccs1)NC(=O)c1ccccc1`, the inhibition was 34.4%.

Take `Cc1ccc(Cn2c(C)c3cnn(CC(=O)NCc4ccccn4)c(=O)c3c2C)cc1`: the inhibition is -8.58%.

`Cc1cccc(NC(=O)c2nc(S(=O)(=O)Cc3ccccc3)ncc2Cl)c1`: the inhibition is 82% (active).

Take `O=S(=O)(Nc1cc(Cl)ccc1N1CCOCC1)c1ccccc1Cl`: the inhibition is 17.2%.

Consider `Oc1ccc2ccccc2c1N=Nc1nccs1`, for which the inhibition is 94.3% (active).

For the molecule `COc1ccc(CNc2nccs2)cc1`, the inhibition is 19.1%.

Consider `CCOC(=O)CN1C(=O)C(=O)c2cc(C)ccc21`, for which the inhibition is 15.8%.

Consider `Cc1nc2nc(C)c(NS(=O)(=O)c3ccc(C(C)(C)C)cc3)c(=O)n2[nH]1`, for which the inhibition is 6.13%.

Consider `CCc1nnc(NC(=O)C2CCN(C(=O)c3ccccc3C)CC2)s1`, for which the inhibition was 1.37%.

With `C#CCO[C@@H]1C[C@H](n2cnc3c(=O)[nH]c(NC(=O)C(C)C)nc32)O[C@@H]1CO`, the inhibition was -6.43%.

With `Cc1ccc(CS(=O)(=O)c2ncc(Cl)c(C(=O)Nc3nnc(C)s3)n2)cc1`, the inhibition is -7.39%.

With `N#Cc1cccc(OC(=O)c2ccc3c(=O)n4c(nc3c2)CCC4)c1`, the inhibition was 9.54%.

Take `COc1ccc2c(c1)c(=Cc1ccc(N(C)C)cc1)c1cc(-c3ccccc3)[n+](C)n12`: the inhibition is 67.2% (active).

As to `CSCCC(NC(=O)COc1ccccc1)C(=O)OCc1ccc(Cl)cc1` (configuration not stated), the inhibition is -15.3%.

Take `CC1(C)C=Cc2c(ccc3c2OC[C@@H](c2ccc(O)cc2O)C3)O1`: the inhibition was -20.6%.

Regarding `COC(=O)c1sc(-c2ccc(C(C)(C)C)cc2)cc1NC(=O)/C=C/C(=O)O`, the inhibition is -1.25%.

Consider `Cc1csc(NC(=S)Nc2cccc(Cl)c2)n1`, for which the inhibition was 60% (active).

For the molecule `Nc1nnnn1/N=C/c1cc([N+](=O)[O-])ccc1O`, the inhibition was 23.1%.

On to `Cc1ccc(S(=O)(=O)N2CCC(Oc3ccc(-n4cnnn4)cc3)CC2)cc1`, for which the inhibition is 3.04%.

`COc1cccc(NC(=O)c2cc(S(=O)(=O)N3CCc4ccccc43)cn2C)c1`: the inhibition was -11.8%.

In the case of `Cc1ccc2cccc(O)c2[n+]1[O-]`, the inhibition is 54.9% (active).

On to `N#C/C(=C\C1=C(N2CCOCC2)C(=C\c2ccccc2)/CC1)C(=O)Nc1ccccc1F`, for which the inhibition is 37.8%.

As for `Cc1c(NC(=O)CSc2cccc3cccnc23)c(=O)n(-c2ccccc2)n1C`, the inhibition is 59.7% (active).

Consider `c1nc(COc2nsnc2N2CCOCC2)cs1`, for which the inhibition was -2.16%.

As for `CC(Sc1nc2c([nH]c3ccccc32)c(=O)n1C)c1ccccc1` (configuration not stated), the inhibition was 5.65%.

As to `Cc1ccccc1C(=O)OC1OC(=O)C(Cl)=C1Nc1ccccc1` (configuration not stated), the inhibition was 17.2%.

For the molecule `c1ccc2c(c1)OC1OC2Oc2ccccc21`, the inhibition was 19.4%.

As for `N#CCCn1cnc2ccccc21`, the inhibition is 8.21%.

`CC/C=C/C(=O)N1CC2(CC(c3cccc(NC(=O)CC)c3)=NO2)C[C@H]1C(N)=O` (some centres not stated): the inhibition is 3.3%.

In the case of `CN(C)S(=O)(=O)Oc1ccccc1C(=O)Nc1ccccc1Cl`, the inhibition was 8.47%.

For `COC(=O)c1ccc(NCc2cc(O)ccc2O)cc1`, the inhibition is 20.3%.

Turning to `Cc1ccc(-n2ncc3c(Nc4cccc(C(=O)O)c4)ncnc32)cc1`, the inhibition is 9.65%.

Turning to `CC1=C/C(=N\OS(=O)(=O)c2ccccc2)C=CC1=O`, the inhibition was 80.3% (active).

As to `Cc1oc2c(c1C(=O)N1CCOCC1)C(=O)c1ccccc1C2=O`, the inhibition was -12.2%.

Consider `CCn1c(=S)[nH]c2cc(S(=O)(=O)N3CCOCC3)ccc21`, for which the inhibition was -2.44%.

Regarding `CCOc1ccccc1NC(=O)COc1ccc(S(=O)(=O)N2CCCC2)cc1`, the inhibition was 17.1%.

For `Cc1cc2oc(=O)cc(CN(C)Cc3ccc(OC(F)F)cc3)c2cc1Cl`, the inhibition was 21.5%.

With `COc1ccc2c(c1)[C@H]1[C@H](CO2)[C@H](c2ccccc2)[C@]2(C)C(=O)Nc3cc(F)c(F)cc3C(=O)N12`, the inhibition was -0.31%.

Consider `Cc1cc(Cl)c(S(=O)(=O)NCc2cccnc2)cc1OCC(N)=O`, for which the inhibition is -11.7%.

As for `O=[N+]([O-])/C=C/c1ccc2c(ccn2Cc2ccccc2)c1`, the inhibition was 91.2% (active).

Regarding `C/C(N)=C(/C#N)C(=O)COC(=O)C1=NN(c2ccccc2)C(=O)CC1`, the inhibition was 7.03%.

As for `O=C1Nc2ccc(Br)cc2/C1=N/N=C/C1=C(N2CCOCC2)C(=C\c2ccccc2)/CC1`, the inhibition was 55.1% (active).

`CC(=O)N(C1=C(Cl)C(=O)c2ccccc2C1=O)c1ccc(C(=O)O)cc1`: the inhibition was 11.9%.

Turning to `CCn1c(SCC(=O)N/N=C/c2ccncc2)nc2ccccc21`, the inhibition is 10.1%.

Consider `COc1ccc(CCC(=O)c2ccc(OC)cc2)cc1`, for which the inhibition is 11.9%.

Turning to `N#CC1(NC(=O)COC(=O)Cc2n[nH]c(=O)c3ccccc23)CCCCC1`, the inhibition was -0.31%.

Consider `Cc1cnc(C(=O)N2CCCC(C(=O)c3ccc(C(F)(F)F)cc3)C2)cn1` (configuration not stated), for which the inhibition was 15.2%.

With `CCn1nc(C)c(CN2CCN(Cc3ccc(OC)c(C)c3C)C(CCO)C2)c1C` (configuration not stated), the inhibition is 5.51%.

Turning to `O=C(CCC1CCN(C(=O)c2cccc(Cl)c2F)CC1)Nc1ccccc1`, the inhibition was 20.2%.

On to `C=CCn1c(N)c(C(=O)OCC(C)C)c2nc3ccccc3nc21`, for which the inhibition was 56.9% (active).

As to `Cc1ccc(/C([O-])=C(/C(=S)NCc2ccco2)[n+]2ccccc2)cc1[N+](=O)[O-]`, the inhibition is 14.2%.

As for `COc1ccc(CCOC(=O)CNC(=O)c2ccc(Cl)cc2Cl)cc1`, the inhibition is 27.9%.

Take `Cc1cccc(CSc2ccc(-c3cccs3)nn2)c1`: the inhibition is 7.33%.

As for `COc1ccc(NC(=O)CCCC(=O)c2ccccc2)cc1`, the inhibition was -6.21%.

In the case of `COC(=O)/C=C\C(=O)Nc1cccc([N+](=O)[O-])c1`, the inhibition was 106% (active).

Regarding `O=C(Nc1ccccc1Cl)/C(Cl)=C(\Cl)S(=O)c1ccccc1` (configuration not stated), the inhibition was 95.1% (active).

On to `CCC(=O)Nc1nc(C)c(C(=O)Nc2cccc(Cl)c2)s1`, for which the inhibition is 5.65%.
